Rows were chosen to be rich in hits. Some 11% of all compounds tested hit in one or more screens of this group.
HCV inhibitor: HCV inhibition. Huh7.5.1 HCVcc-Cre infection, luciferase reporter, 44 h. Potency, µM (top dose mostly 41.8 µM), for the others: top-dose activity change, negative = inhibition, actives largely listed as inhibitors. hit rate 3.4% among 340,000. AID 651820; further: on the % scale 0 is the no-effect control and ±100 the full control effect
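Infectious HCV cell culture screen: compound-treated cells (1,000/well, pre-plated 4 h) are infected with HCVcc-Cre at roughly 0.5 moi and grown 44 h. Infection is quantified by luciferase signal after 15 min substrate incubation at room temperature.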
Pf growth 48h: P. falciparum growth inhibition at 48 hours (one generation); Potency, µM (top dose mostly 28.7 µM), without a hit: at the highest dose activity change, negative = inhibition, usual class: inhibitors; P. falciparum luciferase growth in erythrocytes, 48 h; AID 504832; hit rate 5.9% among 310,000; further: on the % scale 0 is the no-effect control and ±100 the full control effect
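Read-out is firefly luciferase luminescence from an integrated reporter in P. falciparum, so falling signal marks reduced parasite growth. Infected erythrocytes were at 2% hematocrit and 0.1% parasitemia (final) in Albumax-supplemented RPMI 1640.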
VACV Venus inh: vaccinia inhibition (Venus reporter); Vaccinia virus Venus reporter expression, fluorescence; Potency, µM (doses to about 36.5 µM), for inactives: at the highest dose activity change, negative = inhibition, usual class: inhibitors; hit rate 0.46% among 330,000; calls by dose curve; tested in A549 cells; further: on the % scale 0 is the no-effect control and ±100 the full control effect; nearly all actives have a fitted effect of over 30% in size
NS1 function inh: influenza NS1 inhibition. Potency, µM (highest dose often 46.1 µM), inactives show top-dose activity, positive = more growth. hit rate 0.4% among 270,000; calls by dose curve; further: actives are rising curves; nearly all actives have a fitted effect of over 50% in size
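Read-out: OD600 growth recovery of NS1-expressing budding yeast. Cells grown overnight at 30C in -URA glucose medium, washed, resuspended and diluted 1:100 in 2% galactose assay medium, pH 6.0. Same strain lacking NS1 served as positive control.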
Vaccinia mCherry: vaccinia inhibition (mCherry reporter) | Vaccinia virus mCherry reporter infection, fluorescence | Potency, µM (doses to about 36.5 µM), for the others: at the highest dose activity change, negative = inhibition, most hits filed as inhibitors | hit rate 0.63% among 310,000; calls by dose curve; tested in A549 cells; further: on the % scale 0 is the no-effect control and ±100 the full control effect; nearly all actives have a fitted effect of over 35% in size
Pf growth 96h: P. falciparum growth inhibition at 96 hour, primary screen for plastid delayed-death inhibitors. P. falciparum luciferase reporter growth, 96 h. hit rate 6.9% among 320,000. AID 504834. Potency, µM (doses to about 28.7 µM), inactives show at the highest dose activity change, negative = inhibition, usual class: inhibitors; further: on the % scale 0 is the no-effect control and ±100 the full control effect
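Two parasite generations (96 h, 37 C, 5% CO2) of compound exposure in infected erythrocytes (0.05% parasitemia, 2% hematocrit). Luciferase-reporter P. falciparum; decreased luminescence indicates inhibited growth, aimed at apicoplast-acting delayed death.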
* marks the source's active call; other numbers are inactive results; i = inactive; u = inconclusive; x = no result shown; [ ] = another dose, or the depositor's remark. Unless noted, the call rests on the fitted dose curve; in most records, active means well fitted inhibition curve with a large enough effect; inconclusive means small, poorly fitted or top-dose-only effect, or another doubt; inactive means no such curve, though single readings can be large or run the other way. Potency means the concentration at half of the fitted maximal effect.

SMILES | HCV inhibitor | Pf growth 48h | VACV Venus inh | NS1 function inh | Vaccinia mCherry | Pf growth 96h
CC1CCCCN1S(=O)(=O)c1ccc(S(=O)(=O)N(Cc2ccccc2)Cc2ccco2)cc1 (stereo not given) | 1% | 10µM* | -8% | 18% | -15% | 10µM*
Cc1cccc(NC(=O)C2CCCN2S(=O)(=O)c2ccc3c(c2)n(C)c(=O)c(=O)n3C)c1 (stereo not given) | 2%[8.37 µM] | 2% | -2% | -2% | 1% | 8.3µM*
Cc1cccn2c(=O)c3cc(S(=O)(=O)c4ccccc4)c(=N)n(Cc4ccco4)c3nc12 | 7% | u | -17% | 11% | -19% | 12%
Cc1cc(C(=O)CSc2n[nH]c(N)n2)c(C)n1-c1cc(F)ccc1F | u | 11% | -28% | 11% | u | 9%[5.75 µM]
CC(C)CCNc1nc2c(cc1C#N)COC(C)(C)C2 | -30% | u | -16% | -16% | i | 7%
O=C(CN1c2ccccc2Sc2ccccc21)NNC(=S)Nc1ccc(Cl)cc1 | 35µM* | 4% | -23% | 10% | -28% | -16%
COc1ccc(C(C(=O)Nc2ccc(C(C)C)cc2)N(Cc2ccco2)C(=O)CC2NC(=O)NC2=O)cc1 (stereo not given) | u | 1.5µM* | -17% | x | -12% | u
COc1cccc(CN(C)C(=O)c2cc(S(=O)(=O)NCc3ccccc3)ccc2C)c1OC | -18% | -9% | -19% | x | -8% | -18%
COc1ccc(C(=O)NC2CCN(C(=S)Nc3cc(C)cc(C)c3)CC2)cc1 | -9% | 1% | x | -13% | x | u
Cc1ccc(S(=O)(=O)Nc2cc3c4c(c2)CC(=O)N4CCC3)cc1 | u | -17% | -11% | x | i | -9%
COc1cc2nc(SCc3ccc(C(F)(F)F)cc3)n(Cc3cccs3)c(=N)c2cc1OC | 7% | u | x | 14% | x | 0%
Cc1ccc(NC(=O)CCCCCN2C(=O)[C@@H]3Cc4ccccc4CN3C2=O)c(Cl)c1 | 13µM* | u | x | -34% | x | u
Cc1nonc1OC(C)CNc1ccc([N+](=O)[O-])cc1 (stereo not given) | -28% | 3.7µM* | -9% | -10% | -22% | 24%
NS(=O)(=O)c1ccc(NC(=O)C2C3C=CC(C3)C2C(=O)O)cc1 (stereo not given) | 15% | 8% | -11% | 4% | 1% | 148%
Cc1ccc2oc(=O)c3cnn(CC(=O)NCCN(C)C)c3c2c1 | 4% | -1% | -5% | -3% | -14% | -28%
CCOC(=O)c1c(-c2ccccc2)csc1NC(=O)CSc1nnnn1C | 7.1µM* | 4.7µM* | x | 3% | x | x
CCN(CC)CCOC(=O)c1ccc(NC(=O)CCNC(=O)Cn2ccc3ccccc3c2=O)cc1 | 12% | -2% | -17% | 0% | -19% | 12µM*
COc1ccccc1CNC(=O)C1CCC(CNS(=O)(=O)c2cccc3cccnc23)CC1 (stereo not given) | -12% | u | -13% | 10% | -28% | 10%
NC(=S)N/N=C/c1cccnc1 | x | -10% | x | x | x | -12%
CC(=O)c1c(CSc2ccccc2)oc2ccc(O)c(CN(C)C)c12 | u | u | -15% | -5% | -22% | 2%
Cc1cc(Cl)c2oc(C(=O)N(C)CCc3cnn(C)c3)c(C)c2c1 | u | -1% | -13% | -12% | i | 10µM*
Cc1ccc(C(=O)NC(=S)NNC(=O)c2ccccc2[N+](=O)[O-])cc1 | -17% | 40% | -8% | -10% | x | 37%
N#CC12C(=O)NC(=O)C1(C#N)C21CCCC1 (stereo not given) | 15% | x | -6% | x | -12% | x
CCOc1ccc(OCc2ccc(C(=O)O)o2)cc1 | 2% | 182% | -10% | -6% | -16% | u
COc1ccc(NC(=O)CCS(=O)(=O)c2ccc3c(c2)CCN3C(C)=O)cc1 | 11% | 6% | x | 3% | x | 12µM*
SMILES | HCV inhibitor | Pf growth 48h | VACV Venus inh | NS1 function inh | Vaccinia mCherry | Pf growth 96h
NC(=O)COc1ccc2oc(=O)cc(-c3cc4ccccc4o3)c2c1 | 7% | -14% | x | 4% | x | 20%
O=C(O)c1c(-c2ccccc2)cnc2ccccc12 | x | x | -13% | x | -18% | x
COc1ccc(Cl)cc1N(C(C)C(=O)NC1CCCC1)S(C)(=O)=O (stereo not given) | 3% | -18% | 0% | 1% | -14% | 10%
COc1ccc(N2CCN(C(=O)c3ccc(Cn4nc(C)c([N+](=O)[O-])c4C)o3)CC2)cc1 | -17% | u | -21% | -4% | -6% | u
CCc1noc(C)c1C(=O)N1CCN(c2cccc(C)c2C)CC1 | 2% | u | -13% | x | i | 4%
CCNC(=S)N(CCc1ccccc1C)Cc1cc2cc(OC)c(OC)cc2[nH]c1=O | -2% | u | -15% | 16% | -15% | u
COC(=O)c1cc(Br)c(=O)n(-c2nccs2)c1 | 11% | 5% | -4% | -2% | x | x
CNC(=S)NNC(=O)Cn1ccc(C)n1 | x | -2% | -4% | 8% | i | 2%
COCC(C)n1c(C)cc(C(=O)CN2C(=O)NC(Cc3c[nH]c4ccccc34)C2=O)c1C (stereo not given) | -14% | x | -23% | 3% | -5% | 5.2µM*
CCNc1nc(NCC)n2c(SC(C)C(=O)c3ccc(C)cc3)nnc2n1 (stereo not given) | u | u | u | 4% | -14% | u
COc1ccc(C(=O)N2CCC(=O)N(C(CO)Cc3ccccc3)CC2)cc1 (stereo not given) | 0% | 30% | -13% | 23% | i | -1%
O=C(Nc1cc(-c2nc3cc(Cl)ccc3o2)ccc1Cl)c1cccc2ccccc12 | x | x | 6% | x | -5% | x
COc1ccc(-c2csc(Nc3ncccc3C)n2)cc1OC | 2.2µM* | 26% | -22% | -12% | x | u
O=C(Nc1ccc(Cl)cc1)Nc1nnc(CSCc2ccc(Cl)cc2)s1 | 5µM* | 4.1µM* | x | -1% | x | 8.3µM*
CCN1CCN(Cc2ccc(NC(=O)c3ccc(C)c(NC(=O)c4c[nH]c5cc(C(F)(F)F)ccc5c4=O)c3)cc2C(F)(F)F)CC1 | u | 0.59µM* | 14µM* | u | u | 0.52µM*
COc1cc(OC)cc(C(=O)NCC(=O)NCCN2C(=O)S/C(=C\c3ccccc3Cl)C2=O)c1 | 10µM* | u | x | x | x | u
CCc1ccc(-c2cc(C(F)(F)F)n3nc(C(=O)Nc4cnn(Cc5ccc(C)cc5)c4)cc3n2)s1 | 11µM* | x | x | 2% | x | 4.7µM*
S=c1[nH]nc(Cc2cccs2)n1-c1ccccc1Cl | 5% | 14% | -19% | -3% | i | u
Cc1nn2c(NCc3cccnc3)c3c(nc2c1-c1ccccc1)CCC3 | -29% | u | -10% | 0% | -1% | 1.5µM*

High-throughput results from PubChem BioAssay.
